These results are taken from PubChem BioAssay (NCI).

The panel holds about 83,000 compounds, 20% with a hit somewhere; the sample as a whole holds those more often.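 96-well plates, one dose, 48 hours. Percent growth reported; active if below 10.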 Unmarked numbers belong to inactive results. Activity calls are given as the source filed them.

Among the test systems are SK-MEL-2 melanoma; SN12C renal; UO-31 renal; TK-10 renal; ACHN renal; CAKI-1 renal; A498 renal; CCRF-CEM leukemia; MOLT-4 leukemia; SR leukemia; RPMI-8226 leukemia; OVCAR-8 ovarian; OVCAR-5 ovarian; OVCAR-4 ovarian; SK-OV-3 ovarian; IGROV1 ovarian; OVCAR-3 ovarian; HS 578T breast; NCI/ADR-RES ovarian; EKVX NSCLC.
Common to all, as to assay: NCI-60 one-dose screen, 48 h (100 = growth as untreated, 0 = no growth, -100 = all killed)
Common to all, as to details: 10 µM unless noted

In the case of `CCOC(=O)c1ccccc1NC(c1ccccc1)c1ccc2cccnc2c1O` (configuration not stated), the growth in the test on SK-MEL-2 melanoma was 50.9%; with SN12C renal it was 35.2%; in the test with UO-31 renal it was 21%; with TK-10 renal it was 37.3%; in the test on ACHN renal, 14.4%; in the test on CAKI-1 renal it was 15.9%. Further, the growth in the test on A498 renal is 38.4%; in the test on CCRF-CEM leukemia, 9.7% (active); in the test on MOLT-4 leukemia, 12.6%; in the test on SR leukemia, 17.7%; in the test with RPMI-8226 leukemia, 17.5%; with OVCAR-8 ovarian, 17%. In addition, the growth with OVCAR-5 ovarian is 53.7%; in the test on OVCAR-4 ovarian, 21.5%; in the test on SK-OV-3 ovarian, 14.1%; in the test with IGROV1 ovarian, 41.8%; with OVCAR-3 ovarian, 32.6%; in the test with HS 578T breast it was 71.6%. For the same compound, in the test on NCI/ADR-RES ovarian, the growth is 11.9%.

As for `CCNc1nc(N2CC(=O)Nc3cc(OC)ccc32)c2ccccc2n1`, the growth was 31.6% in the test on SK-MEL-2 melanoma; 12.8% in the test on EKVX NSCLC; 27% in the test with SN12C renal; 15.6% with UO-31 renal; 21.3% with TK-10 renal; 8.34% (active) with ACHN renal. In addition, the growth is 22.6% in the test on CAKI-1 renal; 26.8% with CCRF-CEM leukemia; 24.8% with MOLT-4 leukemia; 24.3% in the test with SR leukemia; 27.3% in the test with RPMI-8226 leukemia; 18.1% in the test on OVCAR-8 ovarian. Besides, the growth with OVCAR-4 ovarian was 20.4%; in the test on SK-OV-3 ovarian, 27.4%; in the test with IGROV1 ovarian, 14.3%; with OVCAR-3 ovarian, -16.8% (active); in the test on HS 578T breast it was 7.61% (active); with NCI/ADR-RES ovarian, 0.157% (active).

With `CC(=O)Nc1ccc(S(=O)(=O)NC(CCC(=O)Nc2ccc(Cl)cc2)C(=O)O)cc1` (configuration not stated), the growth with SK-MEL-2 melanoma was 107%; in the test with SN12C renal it was 102%; with UO-31 renal, 62.1%; in the test with TK-10 renal it was 95.8%; in the test with ACHN renal it was 75.7%; in the test with CAKI-1 renal, 83%. Besides, the growth was 58.3% in the test with A498 renal; 88% in the test with CCRF-CEM leukemia; 110% in the test on MOLT-4 leukemia; 77.9% with SR leukemia; 99.1% in the test on RPMI-8226 leukemia; 97.4% with OVCAR-8 ovarian. Further, the growth is 77.7% in the test with OVCAR-5 ovarian; 94% in the test with OVCAR-4 ovarian; 93.7% with SK-OV-3 ovarian; 112% with IGROV1 ovarian; 107% with OVCAR-3 ovarian; 98.4% with HS 578T breast. Moreover, in the test with NCI/ADR-RES ovarian, the growth is 100%.

With `Cc1cc(Nc2nc(-c3ccc(F)cc3)nc3ccccc23)n[nH]1`, the growth in the test with SK-MEL-2 melanoma is 27.7%; in the test with SN12C renal, 61.6%; with UO-31 renal it was 32%; in the test on TK-10 renal it was 32.6%; in the test with ACHN renal, 39.4%; in the test with CAKI-1 renal, -7.57% (active). For the same compound, the growth in the test with A498 renal was 1.89% (active); in the test on CCRF-CEM leukemia it was 44.5%; in the test on MOLT-4 leukemia, 64.1%; in the test on SR leukemia, 20.4%; in the test with RPMI-8226 leukemia, 94.8%; with OVCAR-8 ovarian, 95%. In addition, the growth was 70.3% in the test on OVCAR-5 ovarian; 41% with OVCAR-4 ovarian; 21% in the test on SK-OV-3 ovarian; 11.3% with IGROV1 ovarian; 61.5% in the test with OVCAR-3 ovarian; 25.1% in the test on HS 578T breast. The growth in the test with NCI/ADR-RES ovarian is 71%.

Turning to `O=[N+]([O-])c1cc(S(=O)(=O)OCC2CO2)ccc1Cl` (configuration not stated), the growth is 88.4% in the test on SK-MEL-2 melanoma; 103% in the test with SN12C renal; 89.7% with UO-31 renal; 114% with TK-10 renal; 98.5% in the test on ACHN renal; 104% in the test with CAKI-1 renal. The growth with A498 renal was 121%; with CCRF-CEM leukemia it was 76.7%; in the test with MOLT-4 leukemia it was 95.3%; with SR leukemia, 1.01% (active); with RPMI-8226 leukemia, 63.6%; with OVCAR-8 ovarian, 87.5%. For the same compound, the growth in the test with OVCAR-5 ovarian was 111%; in the test on OVCAR-4 ovarian, 106%; in the test with SK-OV-3 ovarian, 104%; in the test with IGROV1 ovarian it was 52.6%; with OVCAR-3 ovarian, 108%; in the test with HS 578T breast it was 101%. The growth in the test with NCI/ADR-RES ovarian was 108%.

As for `COC(=O)c1ccc(C)cc1`, the growth in the test with SK-MEL-2 melanoma was 106%; in the test with EKVX NSCLC, 98.3%; in the test with SN12C renal, 107%; in the test on UO-31 renal, 101%; in the test with TK-10 renal it was -16.3% (active); with ACHN renal, 116%. The growth in the test with CAKI-1 renal is 97%; in the test on CCRF-CEM leukemia, 101%; with MOLT-4 leukemia it was 103%; with RPMI-8226 leukemia it was 102%; in the test with OVCAR-8 ovarian it was 103%; in the test with OVCAR-4 ovarian, 105%. Besides, the growth was 99.6% in the test on SK-OV-3 ovarian, 106% in the test with OVCAR-3 ovarian, 99.5% in the test with HS 578T breast and 106% in the test with NCI/ADR-RES ovarian.

In the case of `Nc1c(C(=O)Nc2cccc([N+](=O)[O-])c2)sc2nc3c(cc12)C(O)CCC3` (configuration not stated), the growth in the test with SK-MEL-2 melanoma is 26.2%; with SN12C renal, 65.8%; in the test with UO-31 renal it was 69%; in the test with TK-10 renal, 76.6%; with ACHN renal, 92.1%; with CAKI-1 renal, 66.7%. In addition, the growth in the test on A498 renal was 27.6%; in the test on CCRF-CEM leukemia it was 37.2%; in the test on MOLT-4 leukemia, 42.2%; in the test with SR leukemia it was 21%; in the test on RPMI-8226 leukemia, 52%; in the test with OVCAR-8 ovarian it was 82.3%. For the same compound, the growth was 78.7% in the test with OVCAR-5 ovarian; 80.2% in the test with OVCAR-4 ovarian; 46.3% with SK-OV-3 ovarian; 52.5% with IGROV1 ovarian; 33.1% in the test on OVCAR-3 ovarian; 71.8% in the test on HS 578T breast. Further, the growth in the test with NCI/ADR-RES ovarian is 47.8%.

`Nc1nc(-c2ccccc2)cs1`: the growth in the test with SK-MEL-2 melanoma was 82.1%; in the test with SN12C renal it was 101%; in the test on UO-31 renal it was 75.7%; with TK-10 renal it was 98.5%; with ACHN renal it was 103%; with CAKI-1 renal, 94%. Moreover, the growth was 81.5% in the test with A498 renal; 110% with CCRF-CEM leukemia; 105% in the test with MOLT-4 leukemia; 94.5% in the test with SR leukemia; 109% in the test with RPMI-8226 leukemia; 100% with OVCAR-8 ovarian. The growth in the test on OVCAR-5 ovarian is 98.7%; in the test with OVCAR-4 ovarian, 102%; in the test with SK-OV-3 ovarian, 99.4%; in the test with IGROV1 ovarian, 113%; with OVCAR-3 ovarian, 102%; in the test on HS 578T breast, 104%. The growth with NCI/ADR-RES ovarian is 110%.

As to `O=[N+]([O-])c1c(S(=O)(=O)O)cc2cc(S(=O)(=O)O)ccc2c1[N+](=O)[O-]`, the growth in the test with SK-MEL-2 melanoma is 107%; with SN12C renal it was 101%; in the test with UO-31 renal it was 76.5%; with TK-10 renal, 93%; in the test with ACHN renal, 98.8%; in the test on CAKI-1 renal, 93.8%. For the same compound, the growth in the test on A498 renal was 106%; in the test on CCRF-CEM leukemia, 107%; with MOLT-4 leukemia, 93.8%; in the test with SR leukemia it was 103%; in the test with RPMI-8226 leukemia, 109%; in the test with OVCAR-8 ovarian it was 114%. For the same compound, the growth was 97.2% in the test on OVCAR-5 ovarian; 114% in the test on OVCAR-4 ovarian; 122% with SK-OV-3 ovarian; 103% in the test with IGROV1 ovarian; 104% with OVCAR-3 ovarian; 98.7% in the test on HS 578T breast. The growth with NCI/ADR-RES ovarian is 102%.
